# According to PubChem BioAssay (NCATS):
# Results filed as inconclusive are left out. Where a call stands in place of a potency, no number is given. Unmarked numbers belong to inactive results. The source made the active and inactive calls. Calls follow the shape of the dose curve; as a rule, active = well fitted curve in the direction sought with a large enough effect; inconclusive = small, poorly fitted or top-dose-only effect, or another doubt; inactive = no such curve, though single readings can be large; an effect the other way counts as inactive or inconclusive.
# Experiments:
# [1] = molecular target: Rap guanine nucleotide exchange factor 3 (Homo sapiens) (UniProt O95398); assay: Confirmatory qHTS for agonist of cAMP-regulated guanine nucleotide exchange factor 3 (EPAC1) (AID 1645881);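 also: EPAC1 catalysed release of BODIPY-GDP from Rap1B seen as fluorescence loss; nearly all actives have a fitted effect of over 75% in size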
# Chain of Rap guanine nucleotide exchange factor 3 (Homo sapiens) (O95398 whole entry, looked up): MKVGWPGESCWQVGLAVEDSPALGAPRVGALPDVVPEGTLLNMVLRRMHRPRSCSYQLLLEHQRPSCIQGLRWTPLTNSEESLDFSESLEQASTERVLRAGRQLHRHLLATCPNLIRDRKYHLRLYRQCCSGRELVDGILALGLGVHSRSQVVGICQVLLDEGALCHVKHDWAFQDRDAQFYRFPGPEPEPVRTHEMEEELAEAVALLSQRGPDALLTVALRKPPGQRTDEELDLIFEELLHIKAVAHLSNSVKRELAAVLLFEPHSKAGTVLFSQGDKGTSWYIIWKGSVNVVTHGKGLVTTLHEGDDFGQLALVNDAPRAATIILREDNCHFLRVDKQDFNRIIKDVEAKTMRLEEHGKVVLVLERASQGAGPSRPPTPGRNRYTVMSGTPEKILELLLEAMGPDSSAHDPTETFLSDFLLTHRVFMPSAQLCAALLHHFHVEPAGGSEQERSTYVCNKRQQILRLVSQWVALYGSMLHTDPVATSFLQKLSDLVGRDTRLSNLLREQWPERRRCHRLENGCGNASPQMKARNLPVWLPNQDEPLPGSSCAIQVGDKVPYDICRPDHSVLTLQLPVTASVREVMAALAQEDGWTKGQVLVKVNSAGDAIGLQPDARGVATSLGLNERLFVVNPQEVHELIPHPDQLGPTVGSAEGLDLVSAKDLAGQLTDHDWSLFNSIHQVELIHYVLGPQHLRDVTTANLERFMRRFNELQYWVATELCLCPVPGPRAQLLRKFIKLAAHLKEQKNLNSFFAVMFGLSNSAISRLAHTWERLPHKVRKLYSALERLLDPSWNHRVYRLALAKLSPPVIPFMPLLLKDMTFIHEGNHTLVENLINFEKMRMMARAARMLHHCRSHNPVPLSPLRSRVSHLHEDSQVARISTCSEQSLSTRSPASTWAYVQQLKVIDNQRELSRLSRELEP
# [2] = molecular target: Rap guanine nucleotide exchange factor 4 (Homo sapiens) (UniProt Q8WZA2); assay: Confirmatory qHTS for agonist of cAMP-regulated guanine nucleotide exchange factor 4 (EPAC2) (AID 1645884);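 also: nucleotide exchange releases bodipy-GDP from Rap1 and this lowers its fluorescence; nearly all actives have a fitted effect of over 65% in size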
# Chain of Rap guanine nucleotide exchange factor 4 (Homo sapiens) (Q8WZA2 whole entry, looked up): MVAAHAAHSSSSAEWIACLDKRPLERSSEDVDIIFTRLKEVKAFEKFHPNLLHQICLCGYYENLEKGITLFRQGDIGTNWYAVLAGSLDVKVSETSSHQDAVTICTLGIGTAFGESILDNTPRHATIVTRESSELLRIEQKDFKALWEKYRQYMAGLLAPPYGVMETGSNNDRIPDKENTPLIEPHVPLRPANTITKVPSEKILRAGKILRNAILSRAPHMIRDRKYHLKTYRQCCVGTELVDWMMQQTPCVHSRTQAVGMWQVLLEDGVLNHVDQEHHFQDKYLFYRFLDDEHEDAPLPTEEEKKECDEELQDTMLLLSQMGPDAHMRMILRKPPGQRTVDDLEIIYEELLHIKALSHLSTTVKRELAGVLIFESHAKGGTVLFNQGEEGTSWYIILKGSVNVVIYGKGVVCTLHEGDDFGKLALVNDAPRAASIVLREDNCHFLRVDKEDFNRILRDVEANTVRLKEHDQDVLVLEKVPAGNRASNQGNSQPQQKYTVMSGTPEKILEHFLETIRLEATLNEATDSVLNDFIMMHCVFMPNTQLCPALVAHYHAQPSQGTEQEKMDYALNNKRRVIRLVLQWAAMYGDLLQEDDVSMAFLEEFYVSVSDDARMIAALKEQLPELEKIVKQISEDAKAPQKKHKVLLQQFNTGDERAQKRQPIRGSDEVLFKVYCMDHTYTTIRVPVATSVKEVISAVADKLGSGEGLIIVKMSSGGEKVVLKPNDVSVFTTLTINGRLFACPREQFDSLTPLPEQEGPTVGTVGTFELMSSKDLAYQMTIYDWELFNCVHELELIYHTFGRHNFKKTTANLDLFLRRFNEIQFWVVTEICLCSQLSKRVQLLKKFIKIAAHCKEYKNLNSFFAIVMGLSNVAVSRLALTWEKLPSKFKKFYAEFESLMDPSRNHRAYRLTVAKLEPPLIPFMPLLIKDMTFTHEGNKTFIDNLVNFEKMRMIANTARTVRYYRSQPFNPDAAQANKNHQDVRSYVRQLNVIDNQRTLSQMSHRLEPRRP
# [3] = molecular target: Rap guanine nucleotide exchange factor 4 (Homo sapiens) (UniProt Q8WZA2); assay: Confirmatory qHTS for antagonist of cAMP-regulated guanine nucleotide exchange factor 4 (EPAC2) (AID 1645885); also: nearly all actives have a fitted effect of over 25% in size; also: potency is read from the fitted curve at half-maximal effect
# [4] = molecular target: Rap guanine nucleotide exchange factor 3 (Homo sapiens) (UniProt O95398); assay: Counterscreen qHTS for antagonist of cAMP-regulated guanine nucleotide exchange factor 3 (EPAC1) (AID 1645888);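 also: fluorescence loss as bound BODIPY-GDP is released from Rap1B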
# Summary of the method: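 Rap1B–BODIPY-GDP (250 nM) with 50 uM GDP; compounds pin-transferred to 9.74 nM–152 uM final (activator) or from 7.32 nM upwards (inhibitor). Fluorescence Ex/Em 480/540 nm read at 5 and 30 min, then after adding cAMP or buffer, at room temperature.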
Structure (SMILES),Potency [1],activation [2],Potency [3],"activity change, negative = inhibition [4]",Potency [2],Potency [4]
C=C(C)COc1ccc(-c2[nH]ncc2-c2ccccc2OC)c(O)c1,inactive,"16.3% [at 17.1 µM, percent relative to cAMP agonist control]",inactive,6.08% [at 30.8 µM],,
CCOc1cccc(CNc2ccc(O)cc2)c1OCc1ccc(Cl)cc1Cl,inactive,,inactive,,inactive,inactive
O=S1(=O)N=C(N(Cc2cccs2)c2ccc(O)cc2)c2ccccc21,inactive,,inactive,,inactive,inactive
O=C(NCCCN1CCOCC1)c1ccc2c(c1)N(Cc1cccc(Cl)c1)C(=O)c1ccccc1S2,inactive,,inactive,,inactive,inactive
O=C(CSc1nnc(-c2cnccn2)n1Cc1ccco1)c1ccc(Cl)cc1,inactive,,inactive,,inactive,inactive
C/C(=N\Nc1nc2ccccc2[nH]1)c1cc2ccccc2o1,inactive,"1.22% [at 17.1 µM, percent relative to cAMP agonist control]",inactive,-0.654% [at 30.8 µM],,
CCc1nc2sc3ccccc3c(=O)c2c(=O)n1Cc1ccco1,inactive,,75.7 µM (active),,inactive,inactive
C=CCN1C(=O)[C@@H]2Cc3c([nH]c4ccccc34)C(c3ccc(O)cc3)N2C1=S (some centres not stated),inactive,,inactive,,inactive,inactive
O=C(Nc1c(-c2ccc3c(c2)OCO3)[nH][nH]c1=O)c1ccccc1,inactive,,inactive,,inactive,inactive
COc1ccc(/C=C/C(=O)Oc2ccc(C)c(C)c2)cc1OC,inactive,,inactive,,inactive,inactive
O=C(Nc1nc(-c2ccco2)c(-c2ccco2)s1)c1ccco1,inactive,"2.72% [at 17.1 µM, percent relative to cAMP agonist control]",inactive,0.168% [at 30.8 µM],,
Cc1cc(CSc2ccc(Cl)cc2)ccc1N,inactive,,inactive,,inactive,inactive
CC1=NN(c2ccc(C)c(C)c2)C(=O)C1C(c1cccc(O)c1)C1C(=O)N(c2ccc(C)c(C)c2)N=C1C (configuration not stated),inactive,"7.48% [at 17.1 µM, percent relative to cAMP agonist control]",inactive,19.9% [at 30.8 µM],,
O=C1C(=O)c2ccc(-c3ccccc3)cc2-c2ccccc21,inactive,,inactive,,inactive,inactive
Cc1ccc2[nH]cc(C(c3ccccc3)c3ccc(Cl)s3)c2c1 (configuration not stated),inactive,,inactive,,inactive,inactive
CCn1c2c(c3cc(Cl)ccc31)CCCC2=O,inactive,,inactive,,inactive,inactive
CN(CC(=O)Nc1cccc(F)c1)C(=O)c1cccc(S(=O)(=O)N2CC3(C)CC2CC(C)(C)C3)c1 (configuration not stated),inactive,"8% [at 17.1 µM, percent relative to cAMP agonist control]",inactive,-23.1% [at 30.8 µM],,
Cc1c(C)c2ccc(OCC(=O)Nc3ccc(S(N)(=O)=O)cc3)c(C)c2oc1=O,inactive,,inactive,,inactive,inactive
